The source of these data is PubChem BioAssay.

The nature of this assay: compound effects on multiple myeloma cell viability – MM1S, calcein-AM fluorescence, 48 h, basal, profiling panel (AID 1165). Further: test concentration not given here. Conditions: higher = more signal.
As to `COCCCNC(=O)[C@@]1(Sc2ccc(C)cc2)CC(=O)N(Cc2ccccc2)[C@@H]1c1ccc(CO)cc1I`, the z-score is -2.37.

With `COC(=O)[C@H](C)NC(=O)CCC1CC(OC(=O)NCCc2ccc(F)cc2)CC2(CCCC(COC(=O)NCC(c3ccccc3)c3ccccc3)O2)O1` (stereo partly specified), the z-score was -3.44.

Consider `COc1ccccc1CN1C(=O)c2ccccc2[C@@H](C(=O)NCC(F)(F)F)[C@@H]1c1ccc(CO)cc1`, for which the z-score was -0.127. On to `Cc1cc2c(c(=O)o1)[C@H](O)[C@H]1O[C@H]1C2=O`, for which the z-score was -3.45. On to `CCN(CC)c1ccc(N2CC=CC34O[C@@H]5/C=C\CCC(C)OC(=O)C5[C@H]3C(=O)N(CCCO)[C@@H]4C2=O)cc1` (stereo partly specified), for which the z-score is 1.09. As to `O=C1O[C@@H](c2ccccc2)[C@@H](c2ccccc2)N2[C@@H](c3ccccc3OCCO)[C@]3(C(=O)Nc4ccc(C#CCCO)cc43)[C@@H](C(=O)O)[C@H]12`, the z-score was -1.43. Consider `COc1ccc([Si](C)(C)[C@@H]2[C@@H](CC(=O)N3CCC[C@H]3CO)O[C@]3(C(=O)N(Cc4cccc(N5CCC5=O)c4)c4ccccc43)[C@H]2C)cc1`, for which the z-score was -2.71. For the compound `CC(C)(C)N1CC=CC23O[C@@H]4C=CCCOC(=O)C4[C@H]2C(=O)N(CCCCCO)[C@@H]3C1=O` (stereo partly specified), the z-score was 1.87.

For the compound `COc1cccc([C@@H]2Oc3ccc(Br)cc3C(=O)[C@H]2O)c1`, the z-score is -3.44. Consider `CO[C@H]1COC(=O)[C@@H]2CCCN2C(=O)CC=C[C@@H](C)[C@H](OC)COC(=O)CC=C[C@@H]1C`, for which the z-score was 0.292.

As for `CC(CCN1CCc2nc(-c3ccccc3)c(-c3ccccc3)cc2C1)=NO[C@H](C)c1cn([C@@H]2COC[C@H]2O)nn1`, the z-score was 0.259. Turning to `COC(=O)[C@H]1COC(c2ccc(OCCCO)cc2)=N1`, the z-score is 0.0072. Consider `O=C1[C@H]2[C@H]3[C@H](O)[C@H](O)CC(=NOC[C@@H](O)COCc4ccco4)[C@H]3CC[C@H]2C(=O)N1Cc1ccc2c(c1)OCO2`, for which the z-score was -0.642. With `CC[C@@H](c1ccccc1)n1c(=O)n2n(c1=O)[C@H]1[C@H](O)[C@@H]3O[C@@H]3C(=NOCC=C(C)CCC=C(C)C)[C@H]1CC2`, the z-score was -3.08.

For the compound `C[C@@H](c1ccccc1)N1C(=O)[C@H]2[C@H]3[C@H](O)[C@H](O)CC(=NOC[C@@H](O)COCc4ccco4)[C@@H]3CC[C@H]2C1=O`, the z-score was 0.0485. For `CO[C@H]1O[C@H](CO)[C@@H](OC(=O)Nc2ccc3c(c2)OCO3)[C@H](OC(=O)Nc2ccccc2-c2ccccc2)[C@@H]1OC(=O)Nc1ccccc1-c1ccccc1` the value was -0.624; for `NCCCCCNC(=O)[C@@H]1C[C@@H]2C(=O)N3CCC[C@H]3C(=O)N2[C@@H]1c1cccc(OCCO)c1`, 0.0689.

`C[C@@H]1C=CCC(=O)OC[C@H](C)C(=O)N2CCC[C@H]2C(=O)OC1`: the z-score was 0.13. With `CCCC=C(CCC)[C@@H](NC(=O)c1ccc(-c2ccccc2)cc1)c1ccc(C(=O)OC)cc1`, the z-score was -0.116.

For `CCOC(=O)[C@H](Cc1ccccc1)NC(=O)CCC1CC(OC(=O)NCc2ccc3c(c2)OCO3)CC2(CCCC(COC(=O)NCC3CCCCC3)O2)O1` (stereo partly specified), the z-score was -2.06. For `COc1ccc(COC(=O)NN=C2C[C@@H](O)[C@@H](O)[C@@H]3[C@@H]4C(=O)N(c5ccc(F)cc5F)C(=O)[C@@H]4CC[C@@H]23)cc1` the value was -0.738; for `CC(C)[C@@H](OCc1ccccc1)[C@H](C)C=NO[C@H](C)c1cn([C@H](CO)Cc2ccccc2)nn1`, -0.192; for `COC(=O)[C@H](C)NC(=O)CCC1CC(OC(=O)NCc2cccc3ccccc23)CC2(CCCC(COC(=O)NCCc3ccc(Cl)cc3)O2)O1` (stereo partly specified), -0.333.

For the compound `COc1ccc(-c2nc3c(c4c2C[C@H](C)OC4)CN(CCC(C)C)CC3)cc1`, the z-score was 0.508. On to `O=C(NN=C1C[C@@H](O)[C@@H](O)[C@@H]2[C@@H]3C(=O)N(c4cccc(Oc5ccccc5)c4)C(=O)[C@@H]3CC[C@H]12)OCc1ccccc1`, for which the z-score was 0.693. On to `CCOC(=O)CCN1C(=O)[C@H]2[C@H]3[C@H](O)[C@H](O)CC(=NNC(=O)OCc4ccc(OC)cc4)[C@@H]3CC[C@H]2C1=O`, for which the z-score was 0.717. For `CCN1C(=O)[C@H]2[C@H]3[C@H](O)C=CC(=O)[C@@H]3CC[C@H]2C1=O` the value was -0.434.

On to `C=C(CCCC)C(=O)CC[C@@H](OC(C)=O)c1cccc(OCCO)c1`, for which the z-score is -2.53.

On to `O=C1C[C@]2(c3ccc([N+](=O)[O-])cc3)C(=O)N(CCN3CCOCC3)c3cc(CO)ccc3[C@H]2N1CC12CC3CC(CC(C3)C1)C2`, for which the z-score is -0.208. Regarding `[N-]=[N+]=NCc1ccccc1[C@@H]1OC(c2ccc(OCCCO)cc2)=N[C@]1(Cc1ccccc1)C(=O)N1CCOCC1`, the z-score was -1.2. Consider `CC(C)N1CC=CC23O[C@@H]4C=CCCOC(=O)C4[C@H]2C(=O)N(CCCCCCO)[C@@H]3C1=O` (stereo partly specified), for which the z-score is 0.585. Consider `CCCNC(=O)[C@@H]1c2ccccc2C(=O)N(Cc2ccccc2Cl)[C@H]1c1ccc(CO)cc1`, for which the z-score was -0.138. For the compound `CCN1C(=O)[C@H]2[C@H]3[C@H](O)[C@H](O)CC(=NOCc4ccccc4)[C@H]3CC[C@H]2C1=O`, the z-score was -0.463.

With `C[C@H](c1ccccc1)N1C(=O)[C@H]2[C@H]3[C@H](O)[C@H](O)CC(=O)[C@@H]3CC[C@H]2C1=O`, the z-score is -0.0752. With `COC(=O)C1=C(C)[C@@H](O)[C@@H](C)[C@H](c2c(OC)c(OC)c(C)c(OC)c2OC)O1`, the z-score was 0.631. `CC(=O)OC[C@H]1O[C@H](CC=NOC[C@@H](C)[C@H](OCc2ccccc2)C(C)C)C=C[C@@H]1OC(C)=O`: the z-score was -0.886.
